# Measurements: PubChem BioAssay (NCATS)
# Results filed as inconclusive are left out. Where a call stands in place of a potency, no number is given. The source made the active and inactive calls. Unless noted, calls come from the whole dose curve; as a rule, active = well fitted curve in the direction sought with a large enough effect; inconclusive = small, poorly fitted or top-dose-only effect, or another doubt; inactive = no such curve, though single readings can be large; an effect the other way counts as inactive or inconclusive.
# Experiments:
# [1] = target: ATP-dependent 6-phosphofructokinase (Trypanosoma brucei brucei) (UniProt O15648); experiment: qHTS Assay to Find Inhibitors of T. brucei phosphofructokinase: hit validation (AID 492961);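 note: luminescence reports ADP formed as PFK phosphorylates fructose-6-phosphate with ATP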
# Sequence of ATP-dependent 6-phosphofructokinase (Trypanosoma brucei brucei) (O15648 whole entry, looked up): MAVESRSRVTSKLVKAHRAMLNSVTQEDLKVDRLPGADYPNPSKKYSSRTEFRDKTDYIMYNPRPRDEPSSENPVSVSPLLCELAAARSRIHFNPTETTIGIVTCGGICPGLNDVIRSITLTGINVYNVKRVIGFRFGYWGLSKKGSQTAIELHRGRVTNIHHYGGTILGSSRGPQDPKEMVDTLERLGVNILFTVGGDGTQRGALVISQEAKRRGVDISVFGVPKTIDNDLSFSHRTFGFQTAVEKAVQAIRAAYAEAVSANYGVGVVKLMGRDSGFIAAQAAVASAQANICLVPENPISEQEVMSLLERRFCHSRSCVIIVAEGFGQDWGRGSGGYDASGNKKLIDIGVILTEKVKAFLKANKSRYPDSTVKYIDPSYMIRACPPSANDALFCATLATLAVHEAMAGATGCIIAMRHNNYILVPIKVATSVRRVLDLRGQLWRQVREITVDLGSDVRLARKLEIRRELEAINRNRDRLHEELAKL
# Outline: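 Compounds titrated; %activity normalized to 0x and 1x enzyme controls, curve-fitted. Readout: ADP-Glo luminescence after 45 min room-temperature reaction of 1.25 nM PFK, 0.1 mM ATP, 0.5 mM F6P, pH 8.0.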
# [2] = target: Ubiquitin carboxyl-terminal hydrolase 1 (Homo sapiens) (UniProt O94782); experiment: Inhibitors of USP1/UAF1: Pilot qHTS (AID 504865);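 note: rhodamine fluorescence freed from ubiquitin-rhodamine substrate followed over time; top concentration of the series differs between compounds; nearly all actives have a fitted effect of over 35% in size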
# Sequence of Ubiquitin carboxyl-terminal hydrolase 1 (Homo sapiens) (O94782 whole entry, looked up): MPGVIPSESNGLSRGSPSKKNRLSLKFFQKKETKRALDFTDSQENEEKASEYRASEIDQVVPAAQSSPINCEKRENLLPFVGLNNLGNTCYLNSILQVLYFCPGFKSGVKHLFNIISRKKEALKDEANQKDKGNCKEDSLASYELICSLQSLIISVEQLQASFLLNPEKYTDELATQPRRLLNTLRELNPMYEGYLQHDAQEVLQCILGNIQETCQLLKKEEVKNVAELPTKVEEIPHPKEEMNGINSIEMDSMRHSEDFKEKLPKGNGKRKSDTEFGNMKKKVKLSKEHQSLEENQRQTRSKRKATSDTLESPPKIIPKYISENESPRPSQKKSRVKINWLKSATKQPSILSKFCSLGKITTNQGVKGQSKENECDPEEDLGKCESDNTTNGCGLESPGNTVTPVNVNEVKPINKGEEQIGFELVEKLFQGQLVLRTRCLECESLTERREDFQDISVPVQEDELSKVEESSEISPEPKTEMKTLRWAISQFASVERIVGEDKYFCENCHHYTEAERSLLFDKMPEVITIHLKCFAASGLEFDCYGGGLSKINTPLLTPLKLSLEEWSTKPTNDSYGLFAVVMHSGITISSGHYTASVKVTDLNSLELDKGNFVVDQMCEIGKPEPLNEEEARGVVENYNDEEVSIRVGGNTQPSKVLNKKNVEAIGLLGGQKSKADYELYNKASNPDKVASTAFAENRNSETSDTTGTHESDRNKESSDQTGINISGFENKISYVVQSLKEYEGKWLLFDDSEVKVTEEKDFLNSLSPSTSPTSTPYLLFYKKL
# Outline: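 Kinetic fluorescence assay: 1nM USP1/UAF1, 15 min compound preincubation, then 150nM Ub-Rho; 480/540 nm.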
# [3] = target: Luciferin 4-monooxygenase (Photinus pyralis) (UniProt P08659); experiment: Biochemical firefly luciferase enzyme assay for NPC (AID 624030);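 note: purified P. pyralis luciferase at 10 nM with luciferin and ATP substrate; nearly all actives have a fitted effect of over 70% in size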
# Sequence of Luciferin 4-monooxygenase (Photinus pyralis) (P08659 whole entry, looked up): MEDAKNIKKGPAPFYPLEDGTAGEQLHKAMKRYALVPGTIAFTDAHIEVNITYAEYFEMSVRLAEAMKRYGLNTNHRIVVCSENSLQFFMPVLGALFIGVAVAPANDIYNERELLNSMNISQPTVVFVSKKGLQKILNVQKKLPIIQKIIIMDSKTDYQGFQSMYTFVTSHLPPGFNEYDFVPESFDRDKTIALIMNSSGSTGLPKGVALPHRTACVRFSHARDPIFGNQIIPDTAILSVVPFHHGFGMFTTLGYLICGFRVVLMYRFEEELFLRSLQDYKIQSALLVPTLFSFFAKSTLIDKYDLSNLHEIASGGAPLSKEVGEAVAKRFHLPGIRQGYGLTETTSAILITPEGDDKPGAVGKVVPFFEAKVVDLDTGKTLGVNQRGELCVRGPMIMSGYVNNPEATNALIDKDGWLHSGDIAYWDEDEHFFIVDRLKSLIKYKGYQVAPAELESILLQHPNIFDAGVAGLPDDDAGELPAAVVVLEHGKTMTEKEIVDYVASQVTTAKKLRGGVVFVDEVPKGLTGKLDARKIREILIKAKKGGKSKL
# Outline: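 Purified P. pyralis luciferase at 10 nM in 50 mM Tris Acetate (final), luminescence read within 5 minutes of enzyme addition to compounds. Activity normalised to PTC124 versus DMSO; concentration-response curves classed by r2, magnitude and activity.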
# [4] = S16 Schwann cell PMP22 intronic element firefly luciferase assay (AID 624032); note: nearly all actives have a fitted effect of over 30% in size
# Outline: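 Rat S16 Schwann cells stably carrying firefly luciferase driven by a PMP22 intronic element, in 10% FBS, treated 24 h at 37 C. ONE-Glo luminescence normalized to PTC124 control and DMSO (0%); curves classed by r2, magnitude and activity.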
# [5] = S16 Schwann cell PMP22 intronic element beta-lactamase assay (AID 624044; calls by dose curve; note: nearly all actives have a fitted effect of over 15% in size)
# Outline: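 Rat S16 Schwann cells with beta-Lac driven by a PMP22 intronic element, compound-treated 24 h at 37 °C. LiveBLAzer FRET B/G read: 460 nm normalized to potassium clavulanate vs DMSO; 535 nm FRET as viability; concentration-effect curves classified.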
# [6] = target: Furin (Homo sapiens) (UniProt P09958); experiment: Furin counterscreen qHTS for Zika virus inhibitors (AID 1347149);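 note: purified recombinant full-length human furin enzyme at 5 nM; fluorescence gain from furin cutting a BOC-RVRR-AMC peptide substrate over 15 min; top concentration of the series differs between compounds; nearly all actives have a fitted effect of over 70% in size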
# Sequence of Furin (Homo sapiens) (P09958 whole entry, looked up): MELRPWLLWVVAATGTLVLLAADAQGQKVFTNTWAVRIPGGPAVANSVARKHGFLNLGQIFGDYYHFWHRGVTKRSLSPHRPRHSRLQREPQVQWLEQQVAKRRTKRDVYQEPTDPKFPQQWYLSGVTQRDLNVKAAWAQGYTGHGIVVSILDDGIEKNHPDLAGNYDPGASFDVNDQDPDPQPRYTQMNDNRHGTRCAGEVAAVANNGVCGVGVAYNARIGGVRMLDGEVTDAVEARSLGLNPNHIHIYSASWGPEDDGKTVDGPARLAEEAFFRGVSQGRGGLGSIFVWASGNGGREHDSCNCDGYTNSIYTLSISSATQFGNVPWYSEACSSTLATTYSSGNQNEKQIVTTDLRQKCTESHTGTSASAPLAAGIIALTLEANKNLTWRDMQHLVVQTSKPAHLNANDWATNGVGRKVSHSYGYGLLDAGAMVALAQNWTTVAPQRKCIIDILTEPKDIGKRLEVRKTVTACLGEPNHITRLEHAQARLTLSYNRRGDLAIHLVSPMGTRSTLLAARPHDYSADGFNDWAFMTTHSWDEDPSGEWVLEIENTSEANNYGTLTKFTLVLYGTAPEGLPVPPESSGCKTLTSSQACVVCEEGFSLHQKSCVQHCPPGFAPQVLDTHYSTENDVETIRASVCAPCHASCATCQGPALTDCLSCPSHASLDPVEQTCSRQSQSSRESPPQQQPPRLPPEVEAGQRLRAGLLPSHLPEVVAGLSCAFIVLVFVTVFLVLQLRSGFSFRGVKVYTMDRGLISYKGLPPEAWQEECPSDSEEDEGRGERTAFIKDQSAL
# Outline: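 Fluorogenic cleavage of BOC-RVRR-AMC (2 microM final, Km ~15 µM) was monitored (ex 340, em 450 nm) at 37C after 15 min RT preincubation of 5 nM furin with compounds in HEPES pH 7.0 buffer with CaCl2 and Triton X-100. Percent inhibition was fitted to a 4-parameter Hill curve.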
# [7] = Vero cells viability qHTS for Zika virus inhibitors (AID 1347167)
# Outline: (§1)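 Cells seeded at 2.5 x 10^5 cells/mL in DMEM with 4% FBS and attached overnight at 37 degrees C, then exposed to compound for 24 to 48 hours. Viability read as ATP content by CellTiter Glo luminescence.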
# [8] = HepG2 cells viability qHTS for Zika virus inhibitors (AID 1347168)
# Outline: as §1
# [9] = Tertiary RLuc qRT-PCR qHTS assay for Zika virus inhibitors (AID 1347169); note: potency is the fitted concentration of half-maximal effect; nearly all actives have a fitted effect of over 55% in size
# Outline: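 Orthogonal cell-based infection assay using recombinant ZIKV-RLuc (Cambodian) in Vero cells; compound added prior to virus at MOI 1-2. Incubation lasts 48-72 hrs at 37 degrees C before live-cell Renilla substrate is added and luminescence measured.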
# [10] = Primary qHTS for inhibitors of SARS-S pseudo-typed particle cell entry (AID 1479145; calls by dose curve; note: nearly all actives have a fitted effect of over 45% in size)
# [11] = Primary qHTS for inhibitors of MERS-S pseudo-typed particle cell entry (AID 1479149; calls by dose curve; note: nearly all actives have a fitted effect of over 60% in size)
# [12] = Primary qHTS to identify inhibitors of SARS-CoV-2 cell entry (AID 1645846; calls by dose curve; note: nearly all actives have a fitted effect of over 45% in size); details: activity change, negative = inhibition: at 57.1 µM (top of the series) unless noted
# Outline: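 Data are normalized to wells receiving SARS-CoV-2-S pseudoparticles and those given bald particles. Entry signal was luciferase luminescence in stable hACE2 Expi293F cells, 48 hr post-infection, after 1 hr compound pretreatment.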
# [13] = target: Glutathione peroxidase 1 (Homo sapiens) (UniProt P07203); experiment: Primary qHTS Assay for Inhibitors of Recombinant Selenoprotein Glutathione Peroxidase 1 (GPX1) (AID 1845191); note: nearly all actives have a fitted effect of over 65% in size
# Sequence of Glutathione peroxidase 1 (Homo sapiens) (P07203 whole entry, looked up): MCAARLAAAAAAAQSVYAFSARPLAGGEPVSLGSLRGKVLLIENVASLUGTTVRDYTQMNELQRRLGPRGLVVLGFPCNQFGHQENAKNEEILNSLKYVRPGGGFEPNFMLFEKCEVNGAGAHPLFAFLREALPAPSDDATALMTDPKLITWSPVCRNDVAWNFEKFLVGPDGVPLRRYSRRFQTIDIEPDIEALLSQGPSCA
# Outline: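 GR-coupled assay: compounds preincubated 30 min at room temperature with GPX1, then reaction started with CHP; final 10 nM GPX1, 1 mM GSH, 0.5 mM CHP, 0.5 mM NADPH, 100 nM GR, 0.01% BSA, pH 7.5 Tris buffer. NADPH fluorescence (340/450 nm) read at 0 and 15 min.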
# [14] = system: 3D7; experiment: qHTS profiling for inhibitors of Plasmodium falciparum proliferation (AID 504749); note: nearly all actives have a fitted effect of over 60% in size; details: P. falciparum in erythrocytes, SYBR Green DNA, 72 h; series mostly up to 28.7 µM
# Outline: (§2)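 Readout was DNA-dye fluorescence from lysed cultures, ex 485/em 535 nm. Parasitized red cells had grown 72 h with compound; data scaled between 0.29 uM artemisinin and DMSO wells and corrected using vehicle-only plates.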
# [15] = system: AA1029; experiment: as above; details: P. falciparum in erythrocytes, SYBR Green DNA, 72 h; series mostly up to 28.7 µM
# Outline: as §2
# [16] = system: AS120; experiment: as above; details: P. falciparum in erythrocytes, SYBR Green DNA, 72 h; series mostly up to 28.7 µM
# Outline: as §2
# [17] = system: ATS189; experiment: as above; details: P. falciparum in erythrocytes, SYBR Green DNA, 72 h; series mostly up to 28.7 µM
# Outline: as §2
# [18] = system: ATS95; experiment: as above; details: P. falciparum in erythrocytes, SYBR Green DNA, 72 h; series mostly up to 28.7 µM
# Outline: as §2
# [19] = system: C2A; experiment: as above; details: P. falciparum in erythrocytes, SYBR Green DNA, 72 h; series mostly up to 28.7 µM
# Outline: as §2
# [20] = system: CP185; experiment: as above; details: P. falciparum in erythrocytes, SYBR Green DNA, 72 h; series mostly up to 28.7 µM
# Outline: as §2
# [21] = system: CP191; experiment: as above; details: P. falciparum in erythrocytes, SYBR Green DNA, 72 h; series mostly up to 28.7 µM
# Outline: as §2
# [22] = system: CP192; experiment: as above; details: P. falciparum in erythrocytes, SYBR Green DNA, 72 h; series mostly up to 28.7 µM
# Outline: as §2
# [23] = system: CP194; experiment: as above; details: P. falciparum in erythrocytes, SYBR Green DNA, 72 h; series mostly up to 28.7 µM
# Outline: as §2
# [24] = system: CP201; experiment: as above; details: P. falciparum in erythrocytes, SYBR Green DNA, 72 h; series mostly up to 28.7 µM
# Outline: as §2
# [25] = system: CP203; experiment: as above; details: P. falciparum in erythrocytes, SYBR Green DNA, 72 h; series mostly up to 28.7 µM
# Outline: as §2
# [26] = system: CP211; experiment: as above; details: P. falciparum in erythrocytes, SYBR Green DNA, 72 h; series mostly up to 28.7 µM
# Outline: as §2
# [27] = system: CP215; experiment: as above; details: P. falciparum in erythrocytes, SYBR Green DNA, 72 h; series mostly up to 28.7 µM
# Outline: as §2
# [28] = system: CP217; experiment: as above; details: P. falciparum in erythrocytes, SYBR Green DNA, 72 h; series mostly up to 28.7 µM
# Outline: as §2
# [29] = system: CP237; experiment: as above; details: P. falciparum in erythrocytes, SYBR Green DNA, 72 h; series mostly up to 28.7 µM
# Outline: as §2
# [30] = system: CP238; experiment: as above; details: P. falciparum in erythrocytes, SYBR Green DNA, 72 h; series mostly up to 28.7 µM
# Outline: as §2
# [31] = system: CP247; experiment: as above; details: P. falciparum in erythrocytes, SYBR Green DNA, 72 h; series mostly up to 28.7 µM
# Outline: as §2
# [32] = system: CP250; experiment: as above; details: P. falciparum in erythrocytes, SYBR Green DNA, 72 h; series mostly up to 28.7 µM
# Outline: as §2
structure (smiles),measurement,setting,value
CO[C@H]1[C@@H](O)CC(OC2[C@@H](O)CC(OC3[C@@H](O)C[C@H](OC4CC[C@@]5(C)C(CCC6C5CC(O)[C@]5(C)[C@H](C7=CC(=O)OC7)CCC65O)C4)O[C@@H]3C)O[C@@H]2C)O[C@@H]1C (some centres not stated),Potency,[1],inactive
same,Potency,[2],inactive
same,Potency,[3],inactive
same,Potency,[4],inactive
same,Potency,[5],inactive
same,Potency,[6],inactive
same,Potency,[7],inactive
same,Potency,[8],inactive
same,Potency,[9],240 nM (active)
same,Potency,[10],inactive
same,Potency,[11],inactive
same,"activity change, negative = inhibition",[12],-97.7% [at 114 µM]
same,Potency,[13],inactive
same,Potency,[14],inactive
same,Potency,[15],inactive
same,Potency,[16],inactive
same,Potency,[17],inactive
same,Potency,[18],inactive
same,Potency,[19],inactive
same,Potency,[20],inactive
same,Potency,[21],inactive
same,Potency,[22],inactive
same,Potency,[23],inactive
same,Potency,[24],inactive
same,Potency,[25],inactive
same,Potency,[26],inactive
same,Potency,[27],inactive
same,Potency,[28],inactive
same,Potency,[29],inactive
same,Potency,[30],inactive
same,Potency,[31],inactive
same,Potency,[32],inactive
